A selection: hits, their analogues and other compounds. The true share with any hit is near 3.3%.
D3 ag = activates the human D3 dopamine receptor; P35462; D3R DiscoveRx beta-arrestin cells, luminescence, 90 min; max activation, %; actives 0.58% (n = 410,000); AID 652048; in the data active means max activation above about 30%
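Cells at 1500/well, incubated overnight, then treated with pinned compounds (dopamine as control) for 90 min at 37 degrees C. DiscoveRx reagent added for 30 - 60 minutes at room temperature; luminescence read.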
PI4K2A inh = inhibitors of human PI4K2A | Q9BTU6 | purified PI4K2A, ADP-Glo luminescence, 1 h; active compounds read low | activity change, negative = inhibition, % at 76.9 µM | actives 0.13% (n = 420,000); in the data active means activity change below about -50%; inconclusive means mostly about -30% to -49%
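ADP-Glo luminescence measured ADP generated by PI4K2A enzyme (4 ug/mL before mixing) with 1.2 mM PI substrate (pre-mix) and 300 microM ATP (pre-mix). Tris pH7.5 buffer with MgCl2, Triton X-100; 1 h reaction at ambient temperature.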
PI5P4Ka inh = blocks human PI5P4K alpha kinase activity; max response, %; actives 1.2% (n = 330,000); PI5P4Kalpha enzyme, ADP-Glo luminescence, 60 min; active compounds read low; P48426; AID 652105; active means max response of -50% or lower; inconclusive means between -30% and -50%; inactive means -30% or higher; further: value at the top dose of about 77 µM
Target sequence (P48426 whole entry, looked up): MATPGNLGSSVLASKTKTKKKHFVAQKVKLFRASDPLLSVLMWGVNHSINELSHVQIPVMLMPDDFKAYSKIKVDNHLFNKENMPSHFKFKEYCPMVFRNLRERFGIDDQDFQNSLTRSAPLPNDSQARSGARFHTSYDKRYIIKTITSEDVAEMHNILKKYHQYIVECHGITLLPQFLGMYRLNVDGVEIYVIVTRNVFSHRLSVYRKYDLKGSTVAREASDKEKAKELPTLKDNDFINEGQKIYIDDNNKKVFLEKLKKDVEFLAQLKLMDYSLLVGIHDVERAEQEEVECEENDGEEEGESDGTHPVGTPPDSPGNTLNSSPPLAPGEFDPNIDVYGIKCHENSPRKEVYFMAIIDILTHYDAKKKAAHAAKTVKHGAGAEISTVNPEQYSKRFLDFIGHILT
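Enzyme plus substrate dispensed, test compounds pinned in, then ATP (5 microM final) added. After 60 min at RT, ADP-Glo reagent 1 for 45 min and reagent 2 for 30 min preceded luminescence imaging.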
LDHA block = blocks human lactate dehydrogenase A | actives 0.15% (n = 480,000) | AID 1347041 | purified LDHA, NADH/diaphorase-resazurin fluorescence; active compounds read low | P00338 | activity change, % (values are at about 110 or 230 µM); in the data active means activity change below about -30%; inconclusive means mostly about -25% to -30%
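Enzyme activity of human lactate dehydrogenase 5 (2 nM; 0.06 mM NADH, 0.2 mM pyruvate, 5 min, RT) is measured via a resazurin/diaphorase fluorescence readout of residual NADH.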
DRD3 antagonist = D3 dopamine receptor (human) antagonism. P35462. actives 2.5% (n = 360,000). AID 652054. max response, negative = inhibition, %. D3R cells, DiscoveRx beta-arrestin luminescence, antagonist mode; active compounds read low; in the data active means max response below about -50%; inconclusive means no clear call, values can overlap the other calls
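Cells plated overnight at 1500 cells/well, then exposed to library compounds with dopamine controls for 90 minutes at 37 degrees C. DiscoveRx reagent added for 30–60 minutes at room temperature; luminescence read, quantitative HTS format.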
Each line names hits and unclear results; the compound was inactive in the other large screens; ! = a repeat was not active.

COCCN1C=C2C(=O)C(C)(OC(=O)CCC(=O)OC)C(=O)C(Br)=C2C=C1c1ccc(OC)cc1 (stereo not given)	DRD3 antagonist inconclusive
C[C@]12CC[C@@H]3c4ccc(O)cc4CC[C@H]3[C@@H]1CC[C@@H]2O	none
CCN(CC)C(=O)c1[nH]cnc1C(=O)Nc1ccc(Cl)cc1	none
CC1CCN(C2=NC(=O)/C(=C/c3ccccc3F)S2)CC1	none
Cc1cccn2c(=O)c3cc(C#N)c(=NC(=O)c4ccccc4)n(Cc4ccco4)c3nc12	PI4K2A inh inconclusive, PI5P4Ka inh -73!
O=C(NNC(=O)c1cc2cc(Br)ccc2oc1=O)c1ccc(O)cc1	DRD3 antagonist -62.4
Cc1ccc(-n2ncc(C#N)c2/N=C/N2CCN(C)CC2)cc1	DRD3 antagonist -75.9
Cc1c(Cl)cnc(NC(=O)COC(=O)c2ccc([N+](=O)[O-])s2)c1Cl	PI5P4Ka inh -78.5
c1ccc([C@H]2CN3C(=N2)Sc2ccccc23)cc1	DRD3 antagonist -52
CC(=O)NC(CC(=O)NC(C)c1ccc(Cl)cc1Cl)c1ccccc1 (stereo not given)	DRD3 antagonist -51
CCOC(=O)C1=C(C)OC(N)=C(C#N)C1c1ccc(O)c(OC)c1 (stereo not given)	DRD3 antagonist -62
COC(=O)c1ccc(NC(=O)c2cccc(C)c2)cc1	DRD3 antagonist -51.7
COc1ccccc1N1CCN(CC(O)c2ccccc2)CC1 (stereo not given)	DRD3 antagonist -55
O=C(CSc1nc(-c2ccccc2)nc2ccc(F)cc12)Nc1ccc(C(=O)O)cc1	PI5P4Ka inh inconclusive
CCCCCCC[C@@H](C/C=C/CCC(=O)O)OC	none
COc1ccccc1N1CCN(CC(O)c2c(C)[nH]c3ccccc23)CC1 (stereo not given)	DRD3 antagonist -79
CCCCCCCCS(=O)CCCO (stereo not given)	none (no result: D3 ag, PI4K2A inh, PI5P4Ka inh, DRD3 antagonist)
Cc1cc(C)c(O)c(-c2n[nH]c3c2C(c2ccccc2F)N(CCCO)C3=O)c1 (stereo not given)	none (no result: D3 ag, PI4K2A inh, PI5P4Ka inh, DRD3 antagonist)
Cc1ccc(NC(=O)c2nccnc2N)cc1F	none (no result: D3 ag, PI4K2A inh, PI5P4Ka inh, DRD3 antagonist)
COc1ccc2c(=O)c(-c3ccc(Br)cc3)c(C(F)(F)F)oc2c1	none (no result: D3 ag, PI4K2A inh, PI5P4Ka inh, DRD3 antagonist)
O=C(NCC(O)COc1cccc(C(F)(F)F)c1)C1CCCC1 (stereo not given)	none (no result: D3 ag, PI4K2A inh, PI5P4Ka inh, DRD3 antagonist)
CCCOC1(C(F)(F)F)NC(=O)N(c2cccc(Cl)c2)C1=O (stereo not given)	none (no result: PI5P4Ka inh, DRD3 antagonist)
Cc1cccc(C(=O)NNC(=O)c2cccc(C)c2)c1	none
CC(NC(=O)C(c1ccccc1)C1CCCC1)C12CC3CC(CC(C3)C1)C2 (stereo not given)	none (no result: D3 ag, PI4K2A inh, PI5P4Ka inh, DRD3 antagonist)
CC(C)Cc1nn2c(=O)cc(COC(=O)COc3ccccc3F)nc2s1	none (no result: D3 ag, PI4K2A inh, PI5P4Ka inh, DRD3 antagonist)
COc1ccc(-c2ccc(N(C)C)cc2)cc1[C@H]1[C@@H]2C=CCC[C@@]2(C)C(=O)N1Cc1ccccc1	none
Cc1nc2ccc(Nc3nc(Nc4c(C)cc(C=CC#N)cc4C)nc4nc[nH]c34)cc2s1	none (no result: D3 ag, PI4K2A inh, PI5P4Ka inh, DRD3 antagonist)
O=C1c2ccccc2C(=Cc2cccnc2)c2ccccc21	PI5P4Ka inh -54.1
COc1ccc(C)cc1-n1c(SCC(=O)Nc2cccc(C(=O)O)c2)nc2ccccc2c1=O	PI5P4Ka inh -80.7
C=CCN1C(=O)S/C(=C/c2ccc(Sc3nc4ccccc4[nH]3)o2)C1=O	D3 ag 50.6
O=C(O)c1ccccc1-c1ccco1	none (no result: D3 ag, PI4K2A inh, PI5P4Ka inh, DRD3 antagonist)
N#C/C(=C/c1ccsc1)c1ccc(C(F)(F)F)cn1	none (no result: D3 ag, PI4K2A inh, PI5P4Ka inh, DRD3 antagonist)
Cc1ccc2c(c1)C(C)CC(C)(C)N2C(=O)NC1CCCCC1 (stereo not given)	DRD3 antagonist -54.3
COC(=O)c1cc(-c2cccc3c2sc2ccccc23)c(=O)n2c1CCC2	none (no result: D3 ag, PI5P4Ka inh, LDHA block, DRD3 antagonist)
Oc1oc(-c2ccccc2)nc1C=Nc1ccccc1	none (no result: PI5P4Ka inh)
Cc1ccc(S(=O)(=O)NCc2cn3c(C)csc3n2)cc1	none
CC1Cc2ccccc2N1C(=O)CN1CCN(Cc2ccccc2)CC1 (stereo not given)	DRD3 antagonist -78
COc1ccc(OC)c(CN2CCCC(C(=O)N3CCCCCC3)C2)c1 (stereo not given)	none (no result: D3 ag, PI4K2A inh, PI5P4Ka inh, DRD3 antagonist)
CCOC(=O)[C@H](CCc1ccccc1)N[C@@H](C)C(=O)N1CCC[C@@H]1C(=O)O	D3 ag 74.2
O=C(CN1C(=O)S/C(=C\c2cc(Cl)c(O)c(Cl)c2)C1=O)Nc1ccccc1	PI5P4Ka inh -86
Oc1ccc2ccccc2c1/C=N/c1nc2c(s1)CCCC2	none
CCOc1cc2[nH]c(=O)n(CCCC(=O)N3CCN(c4ccc(OC)cc4)CC3)c(=O)c2cc1OCC	D3 ag 30.4 (no result: PI5P4Ka inh, DRD3 antagonist)
COc1ccc(/C=N/c2oc(-c3ccccc3)cc2C#N)cc1OC	DRD3 antagonist -52.4
Cc1cccc(NC(=O)Nc2ccc(S(N)(=O)=O)cc2)c1	none
CCCCCCCCCCCCCCCCC(C(=O)O)C(O)(CC(=O)O)C(=O)O (stereo not given)	D3 ag 39.5 (no result: PI5P4Ka inh, LDHA block, DRD3 antagonist)
CC(=O)OC1C2CCC1C([N+]1(C)CCCCC1)CC2 (stereo not given)	LDHA block -34
O=[N+]([O-])c1ccc(O)c(C=NN2CCCCC2)c1	DRD3 antagonist -76.4
COc1ccc(NC(=O)C(c2ccccc2)N(C)C(=O)/C=C\c2ccc3c(c2)OCO3)cc1 (stereo not given)	none (no result: PI5P4Ka inh, DRD3 antagonist)
Cc1cccc(OC(=O)Nc2ccc(C(=O)O)c(O)c2)c1	PI5P4Ka inh -54.5
CCC(C)c1ccc(OCCCCN2CCOCC2)cc1 (stereo not given)	DRD3 antagonist -64.6
CC(C(=O)Nc1sc2c(c1C(=O)NCc1ccco1)CCCC2)N1C(=O)c2ccccc2C1=O (stereo not given)	DRD3 antagonist -64.9
COc1ccc(/C=C2/CCC(CN3CCOCC3)C2=O)cc1 (stereo not given)	DRD3 antagonist -67
CN(C)CC1CC/C(=C\c2ccc(O)cc2)C1=O (stereo not given)	DRD3 antagonist -61
O=C(CSc1nc(-c2ccccc2)nc2cc(=O)[nH]n12)Nc1cccc(C(F)(F)F)c1	none (no result: D3 ag, PI4K2A inh, PI5P4Ka inh, DRD3 antagonist)
Cc1cc[n+](CC(=O)Nc2cc(C(F)(F)F)ccc2Cl)cc1	DRD3 antagonist -192 (no result: PI5P4Ka inh)
Cc1cc(=O)oc2cc(OC(=O)[C@@H](NC(=O)OC(C)(C)C)C(C)C)c(Cl)cc12	none (no result: D3 ag, PI4K2A inh, PI5P4Ka inh, DRD3 antagonist)
O=C(CN1CCN(S(=O)(=O)c2ccccc2)CC1)Nc1ccc2c(c1)CCC2	DRD3 antagonist -53.1
COc1cccc2c1cc1c(=O)n(CC(=O)N3CCN(c4cccc(C)c4C)CC3)nc(C)n12	D3 ag 70.8
CCC(=O)Oc1ccc(C/C(=N\O)c2ccc(O)cc2O)o1	D3 ag 55.9 (no result: PI5P4Ka inh)
N#Cc1c(-c2ccco2)cc(-c2ccccn2)nc1N	PI5P4Ka inh -67, DRD3 antagonist inconclusive
O=C(Nc1ccc(C2CC2)cc1)c1cccs1	none (no result: D3 ag, PI4K2A inh, PI5P4Ka inh, DRD3 antagonist)
O=C(CN1C(=O)C2C3C=CC(C3)C2C1=O)OCC(=O)c1ccc(Cl)c([N+](=O)[O-])c1 (stereo not given)	DRD3 antagonist -69.5
Cc1cccc(C(=O)O)c1NS(=O)(=O)c1ccc(S(=O)(=O)N2CCCC2)cc1	none (no result: D3 ag, PI4K2A inh, PI5P4Ka inh, DRD3 antagonist)
Cc1ccc(Nc2nc(-c3ccc(C)cc3)c(C)s2)cc1	none (no result: D3 ag, PI4K2A inh, PI5P4Ka inh, DRD3 antagonist)
CC(NC(=O)c1ccc(Cl)cc1)c1ccc(NC(N)=O)cc1 (stereo not given)	none (no result: D3 ag, PI4K2A inh, PI5P4Ka inh, DRD3 antagonist)

Compound activity: PubChem BioAssay, National Center for Advancing Translational Sciences (NCATS)
